From PubChem BioAssay (NCATS) come the findings set out here.

Each structure is given as a SMILES string. Inconclusive results are not listed. The source made the active and inactive calls. Unless noted, calls follow the shape of the dose curve; as a rule, active = well fitted curve in the direction sought with a large enough effect; inconclusive = small, poorly fitted or top-dose-only effect, or another doubt; inactive = no such curve, though single readings can be large; an effect the other way counts as inactive or inconclusive. A value given as a limit tells only on which side of the number the result lay.

The target in assay [1] is 3',5'-cyclic-AMP phosphodiesterase 4B (Homo sapiens) (UniProt Q07343). Kind of assay: qHTS Assay for Inhibitors of PDE-IV (AID 607; active = well fitted activation curve with a large enough effect in the main read-out, with a control signal flat, not every such curve was filed as active; also: % of control where 0% means no effect). The procedure, abridged: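 Live HEK293 cells with a modified cyclic nucleotide-gated (CNG) channel report intracellular cAMP via membrane-potential dye fluorescence (ex 535/em 590 nm). Endogenous PDE-IV was targeted. Compounds were tested at up to 22.9 uM final; RO 20-1724 100 uM served as control.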
Sequence of 3',5'-cyclic-AMP phosphodiesterase 4B (Homo sapiens) (Q07343 whole entry, looked up): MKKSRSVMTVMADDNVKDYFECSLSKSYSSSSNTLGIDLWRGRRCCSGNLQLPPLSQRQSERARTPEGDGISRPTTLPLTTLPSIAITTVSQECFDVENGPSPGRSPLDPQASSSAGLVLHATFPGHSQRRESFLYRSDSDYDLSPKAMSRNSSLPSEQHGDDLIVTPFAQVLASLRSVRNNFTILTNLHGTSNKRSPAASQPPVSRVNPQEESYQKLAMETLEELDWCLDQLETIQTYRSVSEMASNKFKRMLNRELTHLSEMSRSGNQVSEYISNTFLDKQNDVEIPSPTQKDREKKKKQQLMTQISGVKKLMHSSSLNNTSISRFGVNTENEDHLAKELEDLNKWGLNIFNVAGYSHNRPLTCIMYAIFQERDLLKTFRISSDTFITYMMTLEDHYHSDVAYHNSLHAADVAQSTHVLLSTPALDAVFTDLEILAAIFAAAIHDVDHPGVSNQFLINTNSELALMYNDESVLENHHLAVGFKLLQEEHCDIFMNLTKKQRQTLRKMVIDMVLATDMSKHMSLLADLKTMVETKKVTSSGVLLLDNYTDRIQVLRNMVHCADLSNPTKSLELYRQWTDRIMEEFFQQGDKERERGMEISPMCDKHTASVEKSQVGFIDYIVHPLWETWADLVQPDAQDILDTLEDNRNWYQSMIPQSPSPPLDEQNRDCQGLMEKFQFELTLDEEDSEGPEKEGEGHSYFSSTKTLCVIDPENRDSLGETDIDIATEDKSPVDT
For orientation: Quantitative high-throughput screening tests each substance at several concentrations.

Assay [2] is described as follows: qHTS Assay for Lipid Storage Modulators (AID 1519; calls by dose curve). The settings on record: Drosophila S3 cells, BODIPY lipid droplet/cell ratio, laser cytometry, cells loaded with oleic acid; for activity change, negative = inhibition: at 57.5 µM (top of the series). The procedure, abridged:
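Cells seeded at 5,000 per well were treated with compounds over a concentration series and loaded with oleic acid (400 uM, as added). Lipid droplet fluorescence (488 nm excitation, 500-530 nm channel) was read by laser-scanning cytometry and normalized to 20 uM Triacsin C.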

In assay [3] the target is DNA dC->dU-editing enzyme APOBEC-3G (Homo sapiens) (UniProt Q9HC16). In words: qHTS for inhibitors of Vif-A3G interactions: Validation (AID 588379). Also: 0% is about no effect. A digest of the protocol: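 Yellow fluorescence (Ex 488, Em 500-530) of Vif-coexpressing HeLa A3G-eYFP cells, scanned by Acumen cytometer, reports blocked A3G degradation. Cells plated at 700/well overnight at 37 deg C before compound addition, then a further overnight compound incubation at 37 deg C.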
Sequence of DNA dC->dU-editing enzyme APOBEC-3G (Homo sapiens) (Q9HC16 whole entry, looked up): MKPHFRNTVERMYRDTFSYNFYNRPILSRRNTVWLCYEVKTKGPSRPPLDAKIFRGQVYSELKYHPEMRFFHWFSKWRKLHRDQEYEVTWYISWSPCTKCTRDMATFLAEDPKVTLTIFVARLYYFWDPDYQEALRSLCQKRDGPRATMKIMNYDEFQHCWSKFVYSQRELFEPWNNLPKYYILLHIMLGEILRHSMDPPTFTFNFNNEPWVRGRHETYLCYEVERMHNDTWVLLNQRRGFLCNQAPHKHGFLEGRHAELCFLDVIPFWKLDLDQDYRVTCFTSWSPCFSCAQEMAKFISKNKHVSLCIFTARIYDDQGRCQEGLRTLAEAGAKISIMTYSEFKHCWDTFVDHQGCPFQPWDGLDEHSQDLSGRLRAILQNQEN

Assay [4] deals with Zika virus NS2B-NS3 protease. In words: Primary screen GU AMC qHTS for Zika virus inhibitors (AID 1347154).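 Also: 0% = no-inhibitor control and -100% = no-enzyme control; nearly all actives have a fitted effect of over 70% in size.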 A digest of the protocol: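 Unlinked Zika NS2B hydrophilic domain/NS3 protease domain noncovalent complex (25 nM final) in 10 mM Tris-HCl pH 8.0, 0.01% Tween 20, with AMC peptide substrate. Fluorescence (ex 340, em 450 nm) change over 15 min, room temperature; percent inhibition fitted to 4-parameter Hill equation.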

A short description of assay [5]: Primary qHTS for small molecule stabilizers of the endoplasmic reticulum resident proteome: Secreted ER Calcium Modulated Protein (SERCaMP) assay (AID 1508630). Also: % is scaled to controls: 0 for no effect and ±100 for the full control effect. A digest of the protocol:
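The SH-SY5Y reporter protocol was run at 3 concentrations up to 38.3 uM (primary) or 11 concentrations (follow-up): 16 h compound, 100 nM thapsigargin for 4 h, then extracellular luciferase luminescence.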

For assay [6], the target named is Glucocorticoid receptor (Homo sapiens) (UniProt P04150). Kind of assay: GR-GFP Redistribution (AID 450;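 active = compounds whose dose series gives a full or clear partial fitted curve of increased nuclear translocation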; also: potency is read from the fitted curve at half-maximal effect). The conditions noted are these: U2OS GR-GFP nuclear translocation, laser cytometry, 2 h.
Sequence of Glucocorticoid receptor (Homo sapiens) (P04150 whole entry, looked up, the tested form may be a part): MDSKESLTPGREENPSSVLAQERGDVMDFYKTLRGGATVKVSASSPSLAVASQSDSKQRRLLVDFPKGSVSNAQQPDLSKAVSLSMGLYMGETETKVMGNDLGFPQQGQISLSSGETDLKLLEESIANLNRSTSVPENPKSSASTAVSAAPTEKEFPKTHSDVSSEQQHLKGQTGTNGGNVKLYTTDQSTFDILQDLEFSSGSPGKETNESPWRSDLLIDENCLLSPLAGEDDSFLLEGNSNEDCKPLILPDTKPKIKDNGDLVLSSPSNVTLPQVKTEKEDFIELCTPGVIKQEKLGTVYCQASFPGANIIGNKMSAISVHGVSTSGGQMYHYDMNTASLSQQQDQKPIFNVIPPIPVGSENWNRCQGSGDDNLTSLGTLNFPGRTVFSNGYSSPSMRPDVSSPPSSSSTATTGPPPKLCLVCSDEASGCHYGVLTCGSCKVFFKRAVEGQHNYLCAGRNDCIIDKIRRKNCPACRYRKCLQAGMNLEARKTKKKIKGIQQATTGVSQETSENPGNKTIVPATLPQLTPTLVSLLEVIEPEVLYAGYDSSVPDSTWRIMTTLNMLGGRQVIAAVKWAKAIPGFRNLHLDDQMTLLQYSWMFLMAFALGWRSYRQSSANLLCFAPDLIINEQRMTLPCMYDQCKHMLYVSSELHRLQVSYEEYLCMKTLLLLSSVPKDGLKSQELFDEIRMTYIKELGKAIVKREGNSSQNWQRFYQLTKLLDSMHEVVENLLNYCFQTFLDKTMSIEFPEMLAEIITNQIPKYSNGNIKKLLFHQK
Assay [7] addresses Mitogen-activated protein kinase 10 (Mus musculus) (UniProt Q61831). Kind of assay: JNK3 AlphaScreen Assay (AID 530; active = well fitted curve in either direction with a large enough effect, not every such curve was filed as active;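 also: kinase came from lysate of stimulated human HepG2 cells; signal reports phosphorylation of biotinylated GST-cJun 1-79 at Ser73 with 10 µM ATP; % is scaled to controls: 0 for no effect and ±100 for the full control effect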). A digest of the protocol: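 Phosphorylation of biotinylated GST-cJun(1-79) at Ser73 is measured by AlphaScreen proximity luminescence. Enzyme is JNK3 in HepG2 lysates activated with interleukin-1beta and tumor necrosis factor alpha; ATP is 10 uM final.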
Background: In Alpha technology, singlet oxygen from a donor bead excites a nearby acceptor bead.

Assay [8] addresses Cytochrome P450 2C19 (Homo sapiens) (UniProt P33261). Kind of assay: qHTS Assay for Inhibitors and Substrates of Cytochrome P450 2C19 (AID 899). Also: nearly all actives have a fitted effect of over 60% in size. Also: potency is read from the fitted curve at half-maximal effect. A digest of the protocol: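 NADPH-dependent conversion of Luciferin-H EGE (10uM, at KM) by 5nM enzyme in 50mM KPO4, 60 min at 37C following 10 min compound preincubation. Stopped with luciferin detection buffer; luminescence read after 20 min.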

The target of assay [9] is Glucocorticoid receptor (Homo sapiens) (UniProt P04150). Kind of assay: GR-EFC Redistribution (AID 451; calls by dose curve; also: potency is read from the fitted curve at half-maximal effect). The settings on record: CHO-K1 GR-EFC translocation, beta-gal luminescence, 2 h. The procedure, abridged: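 CHO-K1 cells stably expressing nuclear-localized β-gal enzyme acceptor and GR fused C-terminally to the enzyme donor fragment; ligand-driven nuclear translocation restores β-gal by complementation. Compounds titrated up to 46 uM final, 2 h at 37 °C; luminescence read.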

The target in assay [10] is Guanine nucleotide-binding protein G(i) subunit alpha-1 (Homo sapiens) (UniProt P63096). Kind of assay: qHTS Assay for Inhibitors of RGS12 GoLoco Motif Activity (Green Fluorophore) (AID 879).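 Also: 0% = labeled peptide with Gαi1 and full inhibition = labeled peptide alone without protein; negative values mean loss of peptide binding seen as reduced polarization.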 The procedure, abridged:
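A drop in FITC polarization marked displacement of the FITC-tagged RGS12 GoLoco peptide (10 nM) from Gαi1 (50 nM). Compounds were incubated 10 min at room temperature in Tris pH 7.5 buffer containing 150 mM NaCl, 0.1 mM GDP and 0.05% NP40; unlabeled peptide titration served as control.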

The target in assay [11] is Cytochrome P450 3A4 (Homo sapiens) (UniProt P08684). In words: qHTS Assay for Activators of Cytochrome P450 3A4 (AID 885). Also: nearly all actives have a fitted effect of over 65% in size. The procedure, abridged:
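Using 20nM recombinant human CYP3A4 in potassium phosphate (200mM), substrate Luciferin-PPXE at 25uM, luminescent luciferin detection followed a 60-min RT NADPH reaction; data scaled to 57 uM ketoconazole.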

Assay [12] in a line: qHTS Assay for Identification of Small Molecule Agonists for Thrombopoietin (TPO) Signaling Pathway (AID 917). Also: % is scaled to controls: 0 for no effect and ±100 for the full control effect. The procedure, abridged:
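Cell-based luciferase reporter screen. Mouse Ba/F3 line stably expressing human TPO receptor; IL-3 removed overnight before plating. Co-treatment with compound and EC50 TPO (26 pM), 24 hrs at 37 C, then luminescence.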

The target in assay [13] is Pyruvate kinase (Leishmania mexicana) (UniProt Q27686). In words: qHTS Validation Assay for Inhibitors of Leishmania Mexicana Pyruvate Kinase (AID 945).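 Also: 0% = DMSO only neutral control wells.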 A digest of the protocol: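 Read-out: luminescence from PKLight stop/detection reagent, data normalized to DMSO. Reaction: 0.2 nM E451W LmPYK, 0.5 mM PEP, 0.1 mM ADP, pH 7.2, 1 h room temperature.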
Sequence of Pyruvate kinase (Leishmania mexicana) (Q27686 2-499 E452W): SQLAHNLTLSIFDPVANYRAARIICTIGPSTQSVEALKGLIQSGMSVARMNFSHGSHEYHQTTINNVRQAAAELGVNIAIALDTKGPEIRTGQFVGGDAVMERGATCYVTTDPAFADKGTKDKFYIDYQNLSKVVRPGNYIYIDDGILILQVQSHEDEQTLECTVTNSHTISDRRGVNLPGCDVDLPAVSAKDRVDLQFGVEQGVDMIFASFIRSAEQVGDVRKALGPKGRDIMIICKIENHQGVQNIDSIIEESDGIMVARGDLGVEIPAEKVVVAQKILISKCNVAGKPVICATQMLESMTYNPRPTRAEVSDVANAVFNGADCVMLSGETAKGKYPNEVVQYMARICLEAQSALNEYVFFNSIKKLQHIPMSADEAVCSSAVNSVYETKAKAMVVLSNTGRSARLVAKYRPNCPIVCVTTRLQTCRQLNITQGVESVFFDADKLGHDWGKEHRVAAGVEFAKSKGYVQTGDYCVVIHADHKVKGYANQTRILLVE
For assay [14], the target named is Alpha-galactosidase A (Homo sapiens) (UniProt P06280). In words: Counterscreen for Glucocerebrosidase Inhibitors: qHTS Assay for Human alpha-Galactosidase at pH 4.5 (AID 992). Also: 0% is about no effect. A digest of the protocol:
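Each compound is preincubated briefly with 2 nM enzyme before substrate addition (80 uM); plates then sit 20 min at ambient temperature, are quenched with 1M NaOH/1M glycine, and read fluorometrically.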
For orientation: The purpose of a counterscreen is to sort out artefacts and off-target activity.

Assay [15] concerns the target alpha-glucosidase (Oryza sativa, rice) (UniProt Q653V4). In words: Counterscreen for Glucocerebrosidase Inhibitors: qHTS Assay for Rice alpha-Glucosidase at pH 5.0 (AID 997).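 Also: 0% = full activity with enzyme and -100% = basal without enzyme.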 The procedure, abridged: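 Endpoint fluorogenic assay at pH 5.0: compounds (0.7 nM to 77 uM) titrated against 4 nM rice enzyme and 400 uM 4-MU-alpha-glucoside for 20 min at room temperature; NaOH/glycine stop, read ex 365/em 440 nm, Hill-fitted AC50.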

Assay [16] has as its target Ubiquitin carboxyl-terminal hydrolase 1 (Homo sapiens) (UniProt O94782). In words: Inhibitors of USP1/UAF1: Pilot qHTS (AID 504865).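 Also: rhodamine fluorescence freed from ubiquitin-rhodamine substrate followed over time; top concentration of the series differs between compounds; % is scaled to controls: 0 for no effect and ±100 for the full control effect; nearly all actives have a fitted effect of over 35% in size.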 A digest of the protocol: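 In 50mM HEPES pH 7.8 containing 0.5mM EDTA, 1mM TCEP, 0.1 mg/ml BSA and 0.01% Tween-20, 1nM USP1/UAF1 is exposed to compound for 15 min, then Ub-Rho (150nM final) is added and fluorescence is read over time.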

Assay [17] is described as follows: AP1 Signaling Pathway (AID 357; active = well fitted curve in either direction with a large enough effect, not every such curve was filed as active; also: % is scaled to controls: 0 for no effect and ±100 for the full control effect). The settings on record: ME-180 AP-1-bla reporter, EGF-induced, beta-lactamase ratio, 5 h; at 38 µM (top of the series). A digest of the protocol:
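AP-1-bla ME-180 cells with beta-lactamase reporter under AP-1 response element, stimulated with EC50 EGF; compounds titrated, 5 hours at 37 degrees Celsius. CCF4 read at 460/530 nm ratio; positive and negative modulators judged by AC50.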

Assay [18] concerns the target Cytochrome P450 1A2 (Homo sapiens) (UniProt P05177). Kind of assay: p450-cyp1a2 (AID 410; calls by dose curve; also: potency is read from the fitted curve at half-maximal effect). A digest of the protocol: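 O-Demethylation of luciferin 6' methyl ether by human CYP1A2 is monitored as luciferase luminescence. Substrate sits at Km (100uM); enzyme is 20nM. Values are scaled to 57 uM furafylline as maximal inhibition.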
The nature of assay [19]: NFAT Signaling Pathway (AID 444; active = well fitted curve in either direction with a large enough effect, not every such curve was filed as active). The settings on record: Jurkat NFAT-bla M1, carbachol, beta-lactamase ratio, 5 h; at 38 µM (top of the series). A digest of the protocol: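 Jurkat cells carrying an NFAT-driven β-lactamase reporter and co-transfected muscarinic M1 receptor were treated with compound plus carbachol (1 uM final, an EC50 level) for 5 h at 37 °C. CCF4 loading followed for 1 h at RT; 460/530 nm ratio gave %activity.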

A short description of assay [20]: Stat Signaling Pathway (AID 446; active = well fitted curve in either direction with a large enough effect, not every such curve was filed as active). The settings on record: ME-180 (cervical carcinoma) SIE beta-lactamase reporter, IL-6 stimulated, 5 h; at 38 µM (top of the series). The procedure, abridged:
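Overnight-plated ME-180 cells bearing a STAT Inducible Element beta-lactamase reporter; 5 h co-exposure to compound and 40 pM IL-6; values normalized to 300 pM IL-6 and 125 nM JAK inhibitor controls.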

[21] abbreviates: measured here: cell count channel max response.
Where [22] appears, read: measured here: lipid channel max response.

Sequence of Guanine nucleotide-binding protein G(i) subunit alpha-1 (Homo sapiens) (P63096 whole entry, looked up): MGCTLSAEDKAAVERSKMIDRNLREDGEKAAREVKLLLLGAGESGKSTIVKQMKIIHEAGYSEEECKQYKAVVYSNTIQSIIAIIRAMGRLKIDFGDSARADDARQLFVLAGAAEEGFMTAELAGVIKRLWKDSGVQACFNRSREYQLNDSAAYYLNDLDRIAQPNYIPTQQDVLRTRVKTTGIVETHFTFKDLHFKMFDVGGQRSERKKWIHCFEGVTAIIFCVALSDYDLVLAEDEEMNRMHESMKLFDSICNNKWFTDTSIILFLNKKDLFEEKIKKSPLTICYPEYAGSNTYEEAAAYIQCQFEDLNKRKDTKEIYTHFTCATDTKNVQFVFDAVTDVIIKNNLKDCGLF
Sequence of Ubiquitin carboxyl-terminal hydrolase 1 (Homo sapiens) (O94782 whole entry, looked up): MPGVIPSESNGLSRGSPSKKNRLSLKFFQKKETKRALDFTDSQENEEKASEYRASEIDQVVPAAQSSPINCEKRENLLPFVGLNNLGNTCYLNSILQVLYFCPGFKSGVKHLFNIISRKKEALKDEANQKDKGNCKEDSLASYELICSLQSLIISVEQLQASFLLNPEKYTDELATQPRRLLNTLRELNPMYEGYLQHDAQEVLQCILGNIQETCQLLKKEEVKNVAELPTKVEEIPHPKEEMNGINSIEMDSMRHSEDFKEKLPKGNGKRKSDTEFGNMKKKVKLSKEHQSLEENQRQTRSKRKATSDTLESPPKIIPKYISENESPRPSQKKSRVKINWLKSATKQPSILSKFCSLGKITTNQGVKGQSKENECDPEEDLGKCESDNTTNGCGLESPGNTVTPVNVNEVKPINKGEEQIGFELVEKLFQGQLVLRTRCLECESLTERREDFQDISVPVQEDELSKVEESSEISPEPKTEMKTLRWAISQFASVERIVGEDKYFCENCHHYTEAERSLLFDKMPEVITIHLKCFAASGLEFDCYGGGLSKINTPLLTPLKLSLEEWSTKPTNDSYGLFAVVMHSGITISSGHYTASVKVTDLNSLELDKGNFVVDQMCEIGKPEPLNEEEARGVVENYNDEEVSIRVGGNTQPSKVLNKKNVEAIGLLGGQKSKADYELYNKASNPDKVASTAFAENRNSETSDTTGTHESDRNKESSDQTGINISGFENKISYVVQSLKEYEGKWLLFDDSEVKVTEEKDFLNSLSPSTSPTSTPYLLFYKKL
Sequence of Cytochrome P450 1A2 (Homo sapiens) (P05177 whole entry, looked up): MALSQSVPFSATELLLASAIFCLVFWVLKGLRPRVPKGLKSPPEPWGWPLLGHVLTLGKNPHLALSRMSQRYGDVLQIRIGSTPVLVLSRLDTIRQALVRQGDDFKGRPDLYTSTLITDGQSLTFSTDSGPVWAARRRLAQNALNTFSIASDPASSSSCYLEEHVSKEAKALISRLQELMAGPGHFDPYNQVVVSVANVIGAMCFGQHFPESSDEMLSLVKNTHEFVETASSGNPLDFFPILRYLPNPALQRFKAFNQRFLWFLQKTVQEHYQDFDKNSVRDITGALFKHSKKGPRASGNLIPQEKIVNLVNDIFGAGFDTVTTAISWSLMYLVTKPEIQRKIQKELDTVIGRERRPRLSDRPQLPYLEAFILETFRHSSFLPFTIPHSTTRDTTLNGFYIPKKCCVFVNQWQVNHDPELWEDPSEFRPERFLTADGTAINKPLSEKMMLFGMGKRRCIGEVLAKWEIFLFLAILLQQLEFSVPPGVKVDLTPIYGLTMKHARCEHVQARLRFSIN
Sequence of Alpha-galactosidase A (Homo sapiens) (P06280 whole entry, looked up): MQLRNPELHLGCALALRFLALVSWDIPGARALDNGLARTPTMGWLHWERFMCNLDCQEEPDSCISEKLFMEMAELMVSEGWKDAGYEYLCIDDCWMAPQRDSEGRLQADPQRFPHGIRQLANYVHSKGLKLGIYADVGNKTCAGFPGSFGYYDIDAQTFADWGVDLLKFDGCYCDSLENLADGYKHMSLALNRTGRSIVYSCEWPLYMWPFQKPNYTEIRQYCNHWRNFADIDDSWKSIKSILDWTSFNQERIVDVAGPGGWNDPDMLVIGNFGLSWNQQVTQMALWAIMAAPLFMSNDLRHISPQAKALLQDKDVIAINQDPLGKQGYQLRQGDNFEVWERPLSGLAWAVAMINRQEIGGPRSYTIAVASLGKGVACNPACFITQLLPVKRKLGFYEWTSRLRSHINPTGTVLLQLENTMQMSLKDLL
Sequence of Cytochrome P450 2C19 (Homo sapiens) (P33261 whole entry, looked up): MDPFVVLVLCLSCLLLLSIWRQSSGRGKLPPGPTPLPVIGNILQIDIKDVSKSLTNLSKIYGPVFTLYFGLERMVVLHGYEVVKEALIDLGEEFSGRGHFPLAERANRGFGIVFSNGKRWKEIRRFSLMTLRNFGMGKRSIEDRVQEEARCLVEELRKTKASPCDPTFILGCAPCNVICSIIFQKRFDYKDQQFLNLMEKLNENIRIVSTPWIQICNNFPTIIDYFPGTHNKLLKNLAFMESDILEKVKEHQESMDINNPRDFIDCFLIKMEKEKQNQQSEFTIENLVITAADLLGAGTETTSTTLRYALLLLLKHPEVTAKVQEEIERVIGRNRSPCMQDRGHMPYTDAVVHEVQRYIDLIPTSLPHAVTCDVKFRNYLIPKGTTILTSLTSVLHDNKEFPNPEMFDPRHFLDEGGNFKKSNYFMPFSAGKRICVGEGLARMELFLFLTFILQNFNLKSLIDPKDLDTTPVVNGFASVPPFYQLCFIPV

Consider `O=C1CC2(CCCC2)CC(=O)N1CCNC[C@H]1COc2ccccc2O1`, for which the Potency result in assay [1], in [3], in assay [4] and in assay [5] was “inactive” in each case. Also, in [2], the activity change, negative = inhibition is -0.603% (inactive). Besides, the max response in assay [2] (setting [21]) stood at 16.6%; in [2] (setting [22]), 17.5%.

Regarding `CSc1nc(N)c2ncn([C@H]3O[C@H](COP(=O)(O)OP(=O)(O)OP(=O)(O)O)[C@@H](O)[C@@H]3O)c2n1`, the Potency in assay [6] was > 46 µM (inactive). For the same compound, the Potency entry in [7], in [1], in [8], in assay [3], in [4] and in [5] was “inactive” in each case. The activity change, negative = inhibition in assay [2] was 4.02% (inactive). Also, the max response is -2.91% in [2] (setting [21]) and 1.82% in [2] (setting [22]).

For `COc1ccc2[nH]c(-c3ccccc3)c(CCNC(C)=O)c2c1`, the Potency in assay [6] is > 46 µM (inactive); in assay [9] it was > 46 µM (inactive); in assay [8], 7.94 µM (active). The Potency entry in assay [7], in assay [1], in [3], in [4] and in assay [5] was “inactive” each time.

Turning to `CC[C@H](C)C(=O)O[C@H]1CCC=C2C=C[C@H](C)[C@H](CC[C@@H]3C[C@H](O)CC(=O)O3)[C@H]21`, the Potency in [6] and in assay [9] was > 46 µM (inactive) in each case. Moreover, the Potency entry in assay [7], in assay [11], in assay [12], in assay [13], in assay [3] and in assay [4] was “inactive” in each case. Moreover, in assay [5], the Potency result is “inactive”. Further, the compound was called inactive in [10], in [14] and in assay [15].

For the compound `CCOC(=O)C(CCc1ccccc1)NC1CCc2ccccc2N(CC(=O)O)C1=O` (stereo unspecified), the activity change, negative = inhibition in assay [2] is 1.93% (inactive). For the same compound, the max response in [2] (setting [21]) was 11.8%; in assay [2] (setting [22]), 17.9%. Also, the Potency result in assay [16], in [4] and in [5] was “inactive” each time.

Regarding `CCn1ccnc1C[C@@H]1COc2ccccc2O1`, the activity change, negative = inhibition in [17] was -10% (inactive); in assay [19], -4.02% (inactive). In addition, the Potency in [18] was 15.8 µM (active); in assay [6] it was > 46 µM (inactive); in assay [9] it was > 46 µM (inactive). In assay [20], the activity, negative = inhibition was -3.71% (inactive). In addition, the Potency result in assay [7], in assay [1], in [12], in [13], in [3] and in assay [4] was “inactive” in each case. In assay [5], the Potency result is “inactive”. Moreover, the compound was classed as inactive in assay [10], in [14] and in assay [15].

Take `C[C@H](CCC(=O)O)[C@H]1CC[C@H]2[C@H]3C(CC[C@]12C)[C@@]1(C)CC[C@@H](O)C[C@H]1C[C@H]3O` (stereo partly specified): the activity change, negative = inhibition in assay [2] is -7.53% (inactive). In addition, the max response in [2] (setting [21]) turned out to be 14.2%; in [2] (setting [22]), 5.28%. For the same compound, the Potency entry in assay [16], in assay [3], in assay [4] and in assay [5] was “inactive” in each case.
